# Shown are actives, neighbours in structure and some others; about 4.2% of the full set was active somewhere.
# S1P4 antag – S1P4 receptor antagonists, primary screen, cell-based; 220,000 compounds, 0.26% hits; inhibition, % at 4.98 µM; S1P4-expressing cells, antagonist mode, reporter read-out; Sphingosine 1-phosphate receptor 4 (Homo sapiens), O95977; in the data active = inhibition above about 29%;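 note: 0% = wells stimulated with agonist and 100% = vehicle wells without agonist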
# Target sequence (O95977 whole entry, looked up): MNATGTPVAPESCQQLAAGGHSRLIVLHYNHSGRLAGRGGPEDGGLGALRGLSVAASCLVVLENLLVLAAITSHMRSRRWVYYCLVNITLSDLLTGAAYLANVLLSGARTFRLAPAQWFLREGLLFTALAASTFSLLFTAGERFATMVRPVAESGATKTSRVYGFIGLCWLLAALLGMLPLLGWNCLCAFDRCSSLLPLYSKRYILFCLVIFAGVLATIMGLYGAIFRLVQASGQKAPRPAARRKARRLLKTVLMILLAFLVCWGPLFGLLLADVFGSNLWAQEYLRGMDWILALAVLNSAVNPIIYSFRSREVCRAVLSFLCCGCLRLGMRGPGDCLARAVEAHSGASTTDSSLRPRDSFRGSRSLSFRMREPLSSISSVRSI
# Hsp70 act – Hsp70 transcriptional activators, primary screen, cell-based, HeLa, Hsp70 promoter luciferase, luminescence, 10 µM; HeLa Hsp70 promoter luciferase reporter; scaled: vehicle 0, proteasome-inhibitor control 100%; activation, % at 10 µM; 200,000 compounds, 0.04% hits; AID 1203, 2008;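 active = activation above the mean across all tested compounds plus 3 SD, cutoff set per campaign, cut at about 5.5% in these data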;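 note: 100% = MG132 at 30 µM as the positive control and 0% = DMSO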
# S1P4 agonist – S1P4 receptor agonists, primary screen, cell-based; Sphingosine 1-phosphate receptor 4 (Homo sapiens), O95977; S1P4-expressing cell line, agonist reporter assay; activation, % at 4.98 µM; 220,000 compounds, 0.35% hits; AID 1509, 2009; in the data active = activation above about 11%;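 note: 0% = DMSO vehicle and 100% = reference agonist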
# CHOP inh – inhibitors of CHOP promoter induction, primary screen, cell-based, unfolded protein response, luciferase reporter | CHO-K1 CHOP-promoter luciferase, tunicamycin-induced, 15-18 h | inhibition, % at 10 µM | 220,000 compounds, 3.8% hits | AID 2732, 2010;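 active = compounds that reduced the stress-induced luciferase reporter signal by more than about 70% of percent inhibition, limit read from the data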;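 note: 0% = tunicamycin plus vehicle and 100% = wells without tunicamycin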
# Numbers without * were called inactive; . = not tested or not shown.
SMILES,S1P4 antag,Hsp70 act,S1P4 agonist,CHOP inh
COc1ccccc1NC(=O)Cn1c(=O)n(-c2ccccc2)c(=O)c2oc3ccccc3c21,11.3,0.0,0.2,81.0*
COc1cc(CNc2nc(C)c([N+](=O)[O-])c(C)c2C#N)cc(OC)c1,-11.7,-0.2,-1.4,71.3*
O=C(Nc1ccc2c(c1)OCO2)N1CCOCC1,-20.2,-0.3,1.1,1.3
CCOC(=O)C(C)Sc1nnc(CNC(=O)c2ccc(OC)cc2)n1C1CCCCC1 (stereo unspecified),-25.2,-0.3,1.2,-1.4
Cc1ccc(Nc2nc(C)c(CCC(C)C)c(=O)[nH]2)cc1,-25.1,-0.1,0.9,78.0*
Cc1ccc(-c2nc(CSCC(=O)N3CCN(c4ccccn4)CC3)c(C)o2)cc1,2.3,-0.3,-1.9,78.4*
CNC(=O)N(O)C1N(NC(=O)Nc2ccccc2)C(=S)SC1(C)C (stereo unspecified),-15.9,-0.3,0.4,.
Cc1cc(Br)cc(C)c1NC(=S)NC(=O)CC(C)C,10.6,-0.2,2.1,91.6*
Cc1ccc([N+](=O)[O-])cc1N/C=C1\CCc2ccccc2C1=O,-12.2,-0.2,4.7,85.1*
COc1ccc(Cl)c(NC(=O)NCCN2CCN(c3ccccc3)CC2)c1,-35.1,-0.1,1.7,56.8
c1ccc2c(-c3nnc4n3CCCCC4)c[nH]c2c1,4.5,-0.4,-0.9,12.1
CCC(=O)N1CCc2cc(S(=O)(=O)N3CCN(C(=O)c4ccco4)CC3)ccc21,-10.3,-0.4,-1.1,24.5
CCC1CSC(Nc2ccc(C(=O)/C=C/c3ccc(OC)c(OC)c3)cc2)=N1 (stereo unspecified),-8.2,-0.3,0.0,13.5
O=C(C1CCCCC1)N1CCN(c2nc(-c3ccc(F)cc3)cs2)CC1,9.6,0.1,-0.5,-9.4
O=C(N/N=C/c1cc(Br)ccc1O)c1ccncc1,3.6,.,1.6,69.2
CCOC(=O)c1cc(C#N)c(SC)nc1C,1.6,.,0.2,20.2
CCc1c(C)nc(Nc2nc(C)c3ccc(OC)cc3n2)[nH]c1=O,-5.2,-0.1,0.1,0.2
CSc1cccc(CN2CCCC(CO)(Cc3cccc(Cl)c3)C2)c1 (stereo unspecified),-6.6,-0.2,-1.6,95.5*
O=C(c1ccccc1-c1ccccc1)N1CCCCC1,1.0,0.2,-0.5,4.8
CC1CCCC(NC(=O)c2cn(C)c3ccc(S(=O)(=O)N4CCCC4)cc3c2=O)C1C (stereo unspecified),-6.2,-0.4,-0.1,80.3*
CCCN(CCC)C1Sc2ccc(C(=O)OC)cc2NC1=O (stereo unspecified),-7.1,0.0,1.9,81.6*
Cc1ccc(S(=O)(=O)n2nc(C)c(Br)c2C)c(C)c1C,22.6,-0.1,0.4,88.6*
COc1ccc(NC(=O)CSc2ncccc2C(=O)OC(C)C)cc1OC,8.0,-0.5,2.9,70.6*
O=C(C(Cc1ccccc1)n1cccc1)N1CCN(c2ccccc2)CC1 (stereo unspecified),-24.9,-0.3,-0.8,78.2*
CC(C)CN(CC(C)C)C(=O)Nc1ccc(F)cc1F,-14.9,.,-1.9,11.3
SMILES,S1P4 antag,Hsp70 act,S1P4 agonist,CHOP inh
COc1ccc(Sc2ncnc3onc(C)c23)cc1,3.9,-0.2,-1.0,29.1
Cc1ccc(S(=O)(=O)N2CCCCC2)cc1C(=O)N1CCN(c2ccccn2)CC1,6.6,-0.1,0.5,-0.1
COc1cccc2cc(C(C)=O)c(=O)oc12,-15.5,-0.5,1.3,-4.3
CCc1ccc2[nH]c(=O)c(CN(CCCN3CCOCC3)C(=O)Nc3ccc(F)cc3)cc2c1,1.6,-0.3,1.1,71.0*
COCCn1cnnc1SCC(=O)Nc1ccccc1C(=O)Nc1ccc2c(c1)OCO2,7.7,0.4,-0.7,-6.9
CCOC(=O)CCc1c(C)nc(SCCCn2c(=O)[nH]c3ccccc32)c(C#N)c1C,-8.8,0.3,0.2,83.0*
COC(=O)c1c(NC(=O)CN2CCCc3ccccc32)sc(C)c1C,-6.6,-0.3,1.0,70.4*
CCOc1ncnc2c1oc1nc(CC(C)C)c3c(c12)CC(C)(C)OC3,-0.7,0.0,-1.2,-6.8
CCC(C)NC(=O)c1csc2c1CCCCC2 (stereo unspecified),-26.3,0.0,0.3,55.5
CCc1c(C)nc2cc(-c3cc(OC)cc(OC)c3)nn2c1N1CCCC1,0.3,-0.1,0.4,91.5*
CCC(=O)c1ccccc1OCC(=O)Nc1c(C)cccc1C,-6.4,-0.5,0.4,5.8
COc1c2c(nc3occc13)C(CC=C(C)C)(OC)C(O)CC2 (stereo unspecified),-7.6,-0.3,0.4,11.6
CCOc1ccc(CNc2cccc(SC)c2)cc1,0.8,-0.4,2.6,86.9*
CCc1nnc(NC(=O)CSc2nc(-c3ccccc3)c(-c3ccccc3)o2)s1,-10.6,-0.2,1.7,84.1*
CN(C)S(=O)(=O)c1cccc(NC(=S)N/N=C/c2cc(Br)ccc2O)c1,9.3,.,1.1,72.3*
CCC(C)NS(=O)(=O)c1ccc(OCC(=O)NCc2ccco2)cc1 (stereo unspecified),-4.0,0.0,-0.8,28.4
O=C(Cn1cccc1)N1CCc2ccccc21,-1.1,0.1,0.4,-12.1
CN(C)c1ccc(/C=C/c2nc3ccccc3s2)cc1,13.0,-0.8,2.6,81.1*
CCOc1ccc(N=Nc2c(=O)[nH]n3c(=O)c4c([nH]c23)CCCC4)cc1,-9.7,-0.3,1.8,87.3*
CCC(=O)Oc1oc(-c2ccccc2)nc1C=Nc1ccccc1OC,-4.8,0.1,2.6,93.1*
C[C@@H](C(=O)N1CCNCC1)n1cc(CCCN=C(N)N)nn1,1.6,0.1,0.3,11.9
Cc1cc(C)c2c(N)c(C(=O)NNC(=O)c3ccccc3)sc2n1,-17.8,0.2,0.3,21.8
O=C(CN1C(=O)c2ccccc2S1(=O)=O)c1ccc2c(c1)OCCO2,7.9,.,-0.8,94.3*
Cc1cc([N+](=O)[O-])ccc1NC(=O)c1ccco1,-4.6,-0.2,1.6,-2.2
O=C(N/N=C/c1cc(Cl)ccc1O)c1ccc(Br)cc1,-15.2,0.1,-0.1,79.9*
SMILES,S1P4 antag,Hsp70 act,S1P4 agonist,CHOP inh
COc1ccc(NC2=CC(c3ccc(F)cc3)N(c3ccc(OC)cc3)C2=O)cc1 (stereo unspecified),-18.4,-0.4,-0.8,82.2*
CCCCC(O)(CCCC)C(=O)NN(C(=O)OCC)c1ccccc1,-8.9,-0.2,-0.5,-5.4
Cc1ccc(NC(=O)NCCCN2CCOCC2)cc1,-20.6,-0.2,-1.7,31.2
COc1ccccc1OCCCCN1CCN(C(c2ccccc2)c2ccccc2)CC1,-24.6,-0.1,1.1,86.3*
O=C1N/C(=C\c2ccc(N3CCOCC3)c(F)c2)C(=O)N1Cc1ccccc1,4.5,-0.1,-3.2,85.1*
NC(=O)CC(NC(=O)Cc1cccc2ccccc12)c1ccc(NCCc2ccc(F)cc2)c([N+](=O)[O-])c1 (stereo unspecified),.,.,.,59.3
Cc1ccc(CN2CCc3c(OCc4ccc(F)cc4)cccc3C2=O)cc1,11.8,-0.2,2.0,68.7

# Compound activity as filed in PubChem BioAssay.
